Experimental data: PubChem BioAssay

Tests used:
[1] = system: Human papillomavirus type 1a protein E7 (residues 44-93); assay: small molecules binding HPV E7 44-93 – biochemical, small-molecule microarray, residues 44-93, 635 nm fluorescence, primary screen (AID 1108); conditions: fluorescence 635 nm, higher = more signal;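 also: E7 fragment applied at 1 µg/mL in TBST for 1 h at 4 C; score combines spot fluorescence with its signal to noise ratio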
[2] = hepatitis C replication reporter changes, two-sided – Huh7 cells, luciferase reporter, HCV replication inhibitor project, primary screen (AID 1109); conditions: Huh7 HCV replicon luciferase reporter, 48 h; higher = more signal;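 also: huh7 hepatoma cells harbouring a luciferase neomycin HCV replicon reporter; luciferase luminescence as measure of HCV replicon replication; test concentration not given here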
[3] = target: Left-right determination factor 2 (Homo sapiens) (UniProt O00292); assay: small molecules binding LEFTY2 protein – biochemical, small-molecule microarray, 635 nm fluorescence scan, primary screen (AID 1110); conditions: higher = more signal
Chain of Left-right determination factor 2 (Homo sapiens) (O00292 whole entry, looked up): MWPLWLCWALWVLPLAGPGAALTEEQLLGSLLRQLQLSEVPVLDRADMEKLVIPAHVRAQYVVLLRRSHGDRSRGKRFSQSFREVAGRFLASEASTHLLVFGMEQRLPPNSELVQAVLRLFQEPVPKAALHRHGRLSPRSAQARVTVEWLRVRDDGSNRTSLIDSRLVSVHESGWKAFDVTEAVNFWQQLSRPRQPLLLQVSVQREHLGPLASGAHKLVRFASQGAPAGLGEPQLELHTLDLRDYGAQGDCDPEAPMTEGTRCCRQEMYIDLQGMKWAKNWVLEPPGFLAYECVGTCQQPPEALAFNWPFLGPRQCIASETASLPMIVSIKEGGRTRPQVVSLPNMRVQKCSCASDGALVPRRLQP

[4] = target: Calmodulin-1 (Homo sapiens) (UniProt P0DP23); assay: small molecules binding calmodulin-1 with EGTA – biochemical, small-molecule microarray, Cy5-labelled CALM1, profiling panel (AID 1111); conditions: Cy5-CALM1 binding fluorescence, higher = more signal;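 also: labelled calmodulin applied in Tris saline Tween buffer holding calcium plus EGTA and DTT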
[5] = target: Calmodulin-1 (Homo sapiens) (UniProt P0DP23); assay: small molecules binding Ca-loaded calmodulin-1 – biochemical, small-molecule microarray, Cy5-labelled CALM1, plus calcium, artefact control for SMM control-protein annotation, profiling panel (AID 1112); conditions: Cy5-CALM1 binding fluorescence, higher = more signal;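 also: score merges spot fluorescence with signal to noise from triplicate slides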
[6] = probe aWnt5a binding to arrayed compounds – biochemical, biotinylated probe, 635/667 nm fluorescence, primary screen (AID 1113); conditions: small-molecule microarray, higher = more signal;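 also: score merges 667 nm fluorescence intensity with signal-to-noise per printed feature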
[7] = probe aShh binding to arrayed compounds – biochemical, biotinylated probe, 635/667 nm fluorescence, primary screen (AID 1114); conditions: small-molecule microarray, higher = more signal;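 also: probe is biotin-labelled aShh protein from a stem cell growth factor screen; measures binding of labelled protein to compounds printed on the slide; score merges feature fluorescence at 667 nm with signal-to-noise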
[8] = probe aNog binding to arrayed compounds – biochemical, biotinylated probe, 635/667 nm fluorescence, primary screen (AID 1115); conditions: small-molecule microarray, higher = more signal;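 also: probe is biotinylated aNog protein used at 0.15 µg/mL for 1 h at 4 C; z-score combines 667 nm fluorescence of each spot with its signal to noise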
[9] = target: Torsin-1A-interacting protein 1 (Homo sapiens) (UniProt Q5JTV8); assay: compound microarray binding of lysate hLAP1 – cell lysate, small-molecule microarray, COS7 lysate, 635/667 nm fluorescence, primary screen (AID 1116); conditions: 635 nm fluorescence, higher = more signal
Chain of Torsin-1A-interacting protein 1 (Homo sapiens) (Q5JTV8 whole entry, looked up): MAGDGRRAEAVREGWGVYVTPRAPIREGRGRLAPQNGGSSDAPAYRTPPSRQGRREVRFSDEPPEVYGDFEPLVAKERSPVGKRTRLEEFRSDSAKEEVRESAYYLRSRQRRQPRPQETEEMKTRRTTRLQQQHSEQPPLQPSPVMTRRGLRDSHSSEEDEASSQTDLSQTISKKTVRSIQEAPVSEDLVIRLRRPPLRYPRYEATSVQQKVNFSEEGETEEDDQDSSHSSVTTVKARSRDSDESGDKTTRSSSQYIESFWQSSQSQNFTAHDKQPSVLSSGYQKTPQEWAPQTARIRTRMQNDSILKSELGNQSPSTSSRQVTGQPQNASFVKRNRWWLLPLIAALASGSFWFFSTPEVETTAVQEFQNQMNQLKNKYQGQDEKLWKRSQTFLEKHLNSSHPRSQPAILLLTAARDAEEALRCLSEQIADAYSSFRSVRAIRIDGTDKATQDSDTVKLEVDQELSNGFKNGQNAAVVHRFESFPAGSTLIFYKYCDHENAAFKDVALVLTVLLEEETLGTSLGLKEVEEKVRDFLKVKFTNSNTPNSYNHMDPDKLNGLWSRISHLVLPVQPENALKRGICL

[10] = target: Alpha-bungarotoxin (Bungarus multicinctus) (UniProt P60615); assay: compounds binding labelled alpha-BTX control protein – biochemical, small-molecule microarray, Alexa647 label, 635/667 nm fluorescence, artefact control for SMM control protein annotation, profiling panel (AID 1117); conditions: alpha-BTX-A647 binding fluorescence, higher = more signal
Chain of Alpha-bungarotoxin (Bungarus multicinctus) (P60615 whole entry, looked up): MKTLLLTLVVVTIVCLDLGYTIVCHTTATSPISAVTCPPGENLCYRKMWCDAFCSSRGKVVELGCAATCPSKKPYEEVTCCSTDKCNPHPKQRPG

Row | SMILES | composite z-score [1] | z-score [2] | composite z-score [3] | composite z-score [4] | composite z-score [5] | composite z-score [6] | composite z-score [7] | composite z-score [8] | composite z-score [9] | composite z-score [10]
1 | COc1cc(CO)cc(I)c1O[C@H]1C=C(C(=O)NCCO)C[C@@H](N(CCN2CCOCC2)C(=O)C2CCOC2)[C@@H]1O (stereo not given in full) | -0.923 | -0.282 | 0.897 | -0.0002 | -0.543 | -0.247 | 0.0639 | -0.281 | 0.085 | 0.0392
2 | C#CCN(CC1=CCCCC1)[C@H](c1ccccc1Br)[C@@H](O)Cc1ccccc1 | -0.0413 | -2.33 | -1.07 | -0.929 | -0.568 | -0.118 | 0.108 | -0.368 | 0.632 | 0.92
3 | C=CCOC(=O)[C@@H]1[C@H]2C(=O)O[C@H](c3ccccc3)[C@H](c3ccccc3)N2[C@H](c2ccc(OCCOC(=O)[C@@H]3C[C@@H]4C(=O)N[C@@H](CCCCN(C)C)C(=O)N4[C@@H]3c3ccc(O)cc3)cc2)[C@@]12C(=O)Nc1ccc(I)cc12 | 1.34 | -2.84 | 0.696 | 0.846 | -0.0759 | -0.0927 | 0.432 | -0.12 | 0.454 | 0.78
4 | CCCC=C(CCC)[C@@H](NC(=O)Oc1ccc(F)cc1)c1ccc(C(=O)OC)cc1 | 1.32 | -2.48 | 0.354 | 0.977 | 1.13 | 0.0307 | 0.336 | 0.83 | 0.303 | 0.799
5 | C=CCC(OC(C)=O)[C@@H]1[C@@H](N(Cc2ccc(-c3ccccc3)cc2)C(=O)Cc2ccc(F)cc2)c2cc(OCCCO)ccc2N1C(=O)c1ccc(-c2ccccc2)cc1 (stereo not given in full) | -0.866 | -1.23 | -0.177 | -0.454 | 0.266 | -0.1 | 0.0048 | -0.143 | 0.205 | -0.257
6 | CCCCCC1=C2CNC(CCC)(C(=O)OC)C=C2C(C)C1=O (stereo not given) | 0.514 | -0.183 | -0.477 | 1.42 | 1.27 | -0.0125 | 0.811 | 1.66 | 0.997 | 0.334
7 | CN(C)CCCCCCNC(=O)[C@@H]1C[C@@H]2C(=O)N[C@@H](CCCCN)C(=O)N2[C@@H]1c1cccc(OCCO)c1 | 1.49 | -0.0282 | 1.34 | 2.8 | 1.34 | 1.07 | 1.7 | 3.42 | 4.77 | 2
8 | CC(C)[C@@H](CO)NC(=O)[C@H]1[C@@H](c2ccccc2)N(c2ccccc2)O[C@@H]1C | 0.0503 | 0.0505 | 0.28 | -0.31 | -0.354 | -0.148 | -0.186 | -0.181 | 0.382 | 0.0366
9 | COCC(=C=CC[C@H](O)c1ccccc1OCCO)C[C@H](O)c1cc(Cl)cc(Cl)c1O | 1.31 | -4.43 | 0.223 | 0.068 | -0.596 | 0.0357 | 0.207 | 0.464 | 0.743 | 1.08
10 | COC(=O)[C@@]1(Cc2ccc(OC)cc2)[C@H]2c3cc(C(=O)N(C)C)n(Cc4cccc5ccccc45)c3C[C@H]2CN1C(=O)c1ccccc1 | 1.48 | -2.35 | 0.243 | 1.48 | 0.94 | 0.346 | 1.33 | 2.12 | 1.41 | 0.563
11 | O=C1NC(=O)C2C1C=CC(C(O)C(c1ccccc1)c1ccccc1)N2Nc1ccc(Cl)cc1Cl (stereo not given) | 1.36 | -1.75 | -0.5 | 1.81 | 0.625 | 0.065 | 0.234 | 1.41 | 0.343 | 0.503
12 | C=C(/C(=C/C[C@@H](OC(C)=O)c1ccc(OCCO)cc1)c1cnc2ccccc2c1)C(C)C | 1.32 | -1.19 | 0.49 | -0.196 | -0.541 | -0.091 | 0.111 | 0.0541 | 0.113 | 0.249
13 | CN(C)C(=O)[C@@]1(Cc2ccccc2)N=C(c2ccc(OCCCO)cc2)O[C@H]1c1ccccc1N=[N+]=[N-] | 1.42 | -2.79 | -0.0506 | 1.09 | 0.0779 | 0.178 | -0.0146 | -0.482 | 0.491 | 0.567
14 | COc1cc2c(cc1OC)CN(C(=O)[C@@H]1[C@H]3C(=O)O[C@H](c4ccccc4)[C@H](c4ccccc4)N3[C@H](c3ccc(O)cc3)[C@@]13C(=O)Nc1ccc(C#CC4(O)CCCCCC4)cc13)CC2 | 1.21 | -1.1 | 1.39 | 0.965 | -0.0394 | -0.195 | -0.0005 | 2.1 | 0.344 | 1.66
15 | CC1CC/C=C\[C@H]2OC34C=CCN(C(C)(C)C)C(=O)[C@H]3N(CCCCCCO)C(=O)[C@@H]4C2C(=O)O1 (stereo not given in full) | -0.0409 | -0.549 | -1.06 | -0.0234 | 0.725 | -0.154 | -0.0553 | 0.0511 | 0.656 | -1.06
16 | CN1C(=O)C2C=CC(C(O)C3=C[C@H]4C[C@@H](C3)C4(C)C)N(Nc3ccccc3)C2C1=O (stereo not given in full) | 1.41 | -0.181 | 0.269 | 0.18 | -0.162 | 0.14 | 0.13 | 0.612 | 0.802 | 0.647

Row | SMILES | composite z-score [1] | z-score [2] | composite z-score [3] | composite z-score [4] | composite z-score [5] | composite z-score [6] | composite z-score [7] | composite z-score [8] | composite z-score [9] | composite z-score [10]
17 | COCCOC(=O)N1C(=O)[C@@]2(c3ccccc31)[C@H](c1ccccc1OCCO)N1[C@H](c3ccccc3)[C@H](c3ccccc3)OC(=O)[C@H]1[C@@H]2C(=O)Nc1nc2ccccc2s1 | 0.484 | -2.52 | 0.531 | 1.24 | 0.375 | 0.0095 | -0.188 | 0.326 | 0.988 | 1.74
18 | COCCCNC(=O)C1N=C(c2ccc(OCCCO)cc2)N(c2ccccc2)O1 (stereo not given) | 1.41 | -1.46 | 0.382 | 1.08 | 0.131 | -0.0286 | -0.0035 | 0.752 | 0.477 | 0.649
19 | CN1C(=O)[C@]2(Cc3ccccc3)N=C(c3ccc(OCCCO)cc3)O[C@@H]2c2ccccc21 | 1.46 | -1.36 | 0.235 | 0.33 | -0.323 | 0.0761 | 0.0469 | 0.849 | 1.3 | 0.51
20 | COc1ccc([Si](C)(C)[C@@H]2[C@@H](CCO)O[C@]3(C(=O)N(Cc4ccc(N5C(=O)COc6ccccc65)cc4)c4ccccc43)[C@H]2C)cc1 | -0.674 | -4.99 | 0.88 | 1.51 | 0.879 | 0.199 | -0.0146 | -0.394 | 0.572 | 0.896
21 | CN1C(=O)C2C=CC(C(O)c3ccc(I)cc3)N(N3CCCCC3)C2C1=O (stereo not given) | 1.43 | -0.435 | 0.0759 | 1.64 | 0.219 | 0.0599 | 0.184 | 1.34 | 1.19 | 1.22
22 | CCCCC=C[C@@H](NC(=O)Oc1cccc(C(F)(F)F)c1)c1ccccc1 | 1.18 | -1.07 | -0.143 | 1.85 | 1.11 | 1.04 | 1.97 | 0.59 | 0.503 | 1.62
23 | O=C(NCc1ccccc1)[C@@H]1c2ccccc2C(=O)N(CC23CC4CC(CC(C4)C2)C3)[C@H]1c1ccc(CO)cc1 | 1.36 | -1.96 | 0.567 | 0.237 | -0.831 | -0.0957 | -0.0337 | -0.584 | 0.575 | 0.645
24 | COCCCN1C(=O)[C@@]2(Cc3ccccc31)c1ccccc1C(=O)N(Cc1ccccc1C(F)(F)F)[C@H]2c1ccc(CO)cc1 | 0.898 | -0.311 | 0.33 | -0.47 | -0.206 | 0.439 | -0.243 | 1.79 | 0.094 | 0.33
25 | COC(=O)[C@@]1(Cc2ccc(F)cc2)[C@H]2c3cc(C(=O)N(C)C)n(Cc4ccc(S(C)(=O)=O)cc4)c3C[C@H]2CN1C(=O)c1ccccc1 | -0.164 | -0.328 | 0.213 | 2.54 | 0.497 | -0.0125 | 0.123 | 1.84 | 2.08 | 0.15
26 | CCCCN1CC=CC23O[C@@H]4C=CCOC(=O)[C@@H]4[C@H]2C(=O)N(CCCCCO)[C@@H]3C1=O (stereo not given in full) | -0.524 | 0.536 | -1.53 | -0.615 | -0.363 | -0.124 | 0.627 | 0.151 | 1.95 | -1.47
27 | CC(C)OC(=O)C=C1C[C@@H](c2ccccc2C(F)(F)F)O[C@@H](c2ccccc2C(F)(F)F)O1 | 0.706 | -0.384 | 0.351 | -0.21 | -0.624 | -0.13 | -0.2 | 0.0234 | -0.281 | 0.497
28 | CC(=O)NCCCC[C@@H]1NC(=O)[C@@H]2C[C@H](C(=O)NCCCCN(C)C)[C@H](c3cccc(OCCO)c3)N2C1=O | -0.426 | 0.471 | -0.419 | 0.017 | 0.0573 | -0.0944 | 0.0048 | -0.0474 | -1.4 | 0.473
29 | CCCCN1CC=CC23O[C@@H]4/C=C\CCC(C)OC(=O)C4[C@H]2C(=O)N(CCCCCO)[C@@H]3C1=O (stereo not given in full) | 0.15 | -0.275 | -1.39 | -0.78 | 0.0481 | -0.191 | -0.214 | -0.21 | 1.27 | -1.14
30 | C=CCNC(=O)[C@@H]1[C@H]2C(=O)O[C@H](c3ccccc3)[C@H](c3ccccc3)N2[C@H](c2ccc(OCCO)cc2)[C@@]12C(=O)Nc1ccc(C#CCCO)cc12 | 1.32 | -1.36 | 1.28 | 1.44 | -0.0758 | 0.452 | 2.63 | 2.4 | 2.12 | 1.68
31 | CCCC[C@H]1OB(O)C[C@H]2C1=C(COc1ccccc1)C[C@H]1C(=O)N(C)C(=O)[C@H]12 | -0.121 | -0.271 | 0.283 | -0.515 | -0.255 | 0.0438 | 0.0899 | -0.106 | 0.101 | 0.0648
